For 30 compounds, survival results are on record in PubChem BioAssay AID463173 (ICCB-Longwood Screening Facility, Harvard Medical School, 2010).

Hit rate of the full screen: of about 52,000 compounds, about 1,700 (3.3%) were called active. The sample holds actives, similar compounds and a random draw of the others, so the mix is not that of the screen. No stated cut-off is given here; in the data, active means survival mostly below about 52% (no sharp cut-off); inactive means mostly above about 56%.

In this test the test system is Wild type. The test can be described thus: growth inhibition of S. aureus wild type versus tarO mutant, primary screen, teichoic acid synthesis inhibitors, RN4220, OD600 (AID 463173). The settings on record: S. aureus RN4220 wild type/DeltatarO growth, OD600, 18 h, stronger effect = lower value, screened at 18.75 µg/mL (by protocol).
Consider `Cc1ccc2c(c1)c1c3n2CCN(C(=O)c2cccc(C(F)(F)F)c2)C3CCC1` (stereo not given), for which the survival is 5% (active).

With `N#CCNC(=O)c1sc2ccccc2c1Cl`, the survival was 107% (inactive). In the case of `COc1ccc(Br)cc1C(=O)Nc1cccc2ccc(C)nc12`, the survival is 63% (inactive). Under `Cc1ccc(Cn2c(CNS(=O)(=O)c3ccc(F)c(Cl)c3)nc3cccnc32)cc1` stands 134% (inactive); under `CCN(CC)C(=O)Cn1c(=O)sc2ccccc21`, 105% (inactive). Under `Cc1nc2nc(NC(=O)c3ccc(Cl)cc3)[nH]n2c(=O)c1Cc1ccccc1` stands 93% (inactive); under `CCn1ccc2cc(S(=O)(=O)N3CCCN(C(=O)NCC(=O)OC)CC3)ccc21`, 128% (inactive); under `Cc1ccccc1CNS(=O)(=O)c1csc(C(N)=O)c1`, 128% (inactive). As to `CCc1ccc(C(=O)CC2(O)C(=O)N(CCc3ccccc3)c3ccc(Cl)cc32)cc1` (stereo not given), the survival is 5% (active).

For `Cc1ccc(-c2cc(C(=O)O)n(Cc3ccccc3)n2)cc1`, the survival is 63% (inactive). With `O=C1CC(c2ccccc2)Sc2ccccc2N1Cc1ccccc1F` (stereo not given) the figure was 96% (inactive).

Consider `CCOc1ccccc1CNC(=O)c1ccc(Cn2c(SCc3ccccc3)nc3cccnc32)cc1`, for which the survival was 69% (inactive). With `CN(C)c1ccc(-c2nnc3n(Cc4ccccc4)c(=O)c4ccccc4n23)cc1` the figure was 83% (inactive); with `Cc1cccc(NC(=O)Cn2nnc(C(=O)Nc3ccccc3Br)c2N)c1C`, 0% (active); with `COc1cc(C2N=C(N)Nc3nc4ccccc4n32)ccc1OCCC(C)C` (stereo not given), 85% (inactive). As to `CC(C)CC(=O)Nc1ccc(C(=O)OCc2cc(=O)n3nc(C(C)C)sc3n2)cc1`, the survival was 138% (inactive). As to `O=C(Cn1cnc(S(=O)(=O)N2CCCC2)c1)Nc1ccc(OC(F)(F)F)cc1`, the survival is 84% (inactive). With `Cc1cccc(OCC(=O)Nc2cccc(C(=O)OCc3cc(=O)n4c(C)csc4n3)c2)c1` the figure was -6% (active); with `CCOc1ccc(-c2nnc(SCC(=O)NCCc3ccccc3)nc2-c2ccc(OCC)cc2)cc1`, 73% (inactive); with `COc1ccc(CNC(=O)c2cnn(-c3ccc(F)cc3)c2-n2cccc2)cc1`, 113% (inactive). With `Cc1cc(C(=O)NCc2ccccc2C)c2c(C)nn(-c3cccc(F)c3)c2n1` the figure was 76% (inactive); with `COc1ccc(-c2n[nH]c3c2C(c2ccc(O)cc2)N(c2ccc(Br)cc2)C3=O)cc1` (stereo not given), 11% (active). Under `Cc1ccc(OC(=O)c2cc(-c3ccc4c(c3)OCCO4)on2)cc1C` stands -7% (active).

In the case of `COc1ccc(OC)c2sc(N3CCN(C(=O)C(C)(C)C)CC3)nc12`, the survival was 69% (inactive). As to `Cc1cc(=O)n(Cc2ccc(Cl)cc2)c2c1c(C)nn2-c1ccccc1`, the survival is 131% (inactive).

On to `CCC(C)c1ccc(OCC(=O)Nc2ccc(-c3nc4ncccc4o3)cc2)cc1` (stereo not given), for which the survival is 60% (inactive).

`Oc1ccc(NCc2ccccc2OCc2ccc(Cl)cc2)cc1`: the survival was 72% (inactive). Under `CCCN(C(=O)CCc1nc(-c2ccccc2F)no1)c1ccc(CC)cc1` stands -2% (active); under `COc1ccccc1N1CCN(C(=O)c2cnn(-c3ccc(F)cc3F)c2C2CCNCC2)CC1`, 0% (active); under `COc1ccc(CNC(=O)c2cc(Nc3ccc(C)cc3C)nc3ccccc23)cc1`, 91% (inactive).
